Test results from PubChem BioAssay (NCI).
The panel holds about 79,000 compounds, 15% with a hit somewhere; the sample as a whole holds those more often. Activity calls are given as the source filed them. No stated cut-off is given here; in the data, active means growth inhibition above about 70%; inactive means the rest.

Experiments:
[1] = NCI Yeast Anticancer Drug Screen. Data for the rad52 strain (AID 147);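 further: 0% = growth of vehicle-treated control cultures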; conditions: S. cerevisiae rad52 mutant growth inhibition, hits give high values
Outline: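 The repair-mutant yeast strain was incubated with compounds, then growth was read and inhibition derived relative to vehicle.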

[2] = NCI Yeast Anticancer Drug Screen. Data for the wt1 strain (AID 149);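 further: 0% = growth of vehicle-treated wt1 cultures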; conditions: S. cerevisiae wt1 strain (SPY 50644) growth inhibition, hits give high values
Outline: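 wt1 yeast, compound-treated; % growth inhibition vs vehicle control.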

[3] = NCI Yeast Anticancer Drug Screen. Data for the rad50EPP+ strain (AID 151);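 further: 0% = growth of vehicle-treated control cultures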; conditions: S. cerevisiae rad50 mutant strain, hits give high values
Outline: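 Vehicle-normalised growth inhibition; rad50EPP+ yeast strain, altered in DNA damage repair, compound-treated.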

[4] = NCI Yeast Anticancer Drug Screen. Data for the mgt1 strain (AID 153); conditions: S. cerevisiae mgt1 mutant growth inhibition, hits give high values
Outline: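 Vehicle-normalized growth inhibition is determined in mgt1 yeast, a strain selected for a defined alteration in DNA repair or cell cycle control.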

[5] = NCI Yeast Anticancer Drug Screen. Data for the rad50 strain (AID 155);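 further: 0% = growth of vehicle-only cultures of the same strain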; conditions: S. cerevisiae rad50 strain growth inhibition, hits give high values
Outline: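 Genetically altered yeast (DNA repair pathway); compound treatment; growth inhibition vs vehicle ctrl.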

[6] = NCI Yeast Anticancer Drug Screen. Data for the mec2-1 strain (AID 157); conditions: S. cerevisiae mec2-1 strain, hits give high values
Outline: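 Mutant yeast (mec2-1) grown with compound; growth inhibition relative to vehicle control reported.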

[7] = NCI Yeast Anticancer Drug Screen. Data for the rad14 strain (AID 159);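 further: 0% = growth of vehicle-treated control cultures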; conditions: S. cerevisiae rad14 strain growth inhibition, hits give high values
Outline: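 Test compounds were applied to a repair-deficient yeast strain. Its growth was then compared with that of cultures given vehicle alone, and inhibition was expressed relative to those controls.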

[8] = NCI Yeast Anticancer Drug Screen. Data for the sgs1 mgt1 strain (AID 161);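 further: 0% = growth of cultures given vehicle only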; conditions: S. cerevisiae sgs1 mgt1 strain, hits give high values
Outline: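 Yeast cells carrying a defined DNA-repair defect were exposed to test compounds. Growth inhibition was measured relative to vehicle-treated controls.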

[9] = NCI Yeast Anticancer Drug Screen. Data for the CLN2oe strain (AID 163);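 further: 0% = growth of vehicle-only control cultures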; conditions: S. cerevisiae CLN2oe strain, hits give high values
Outline: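 Compounds are applied to yeast harbouring a defined cell-cycle control change; reduced growth compared with vehicle-treated controls gives the value.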

[10] = NCI Yeast Anticancer Drug Screen. Data for the cln2 rad14 strain (AID 165);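 further: 0% = growth equal to vehicle treated cultures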; conditions: S. cerevisiae cln2 rad14 strain, hits give high values
Outline: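 Readout is yeast growth inhibition versus vehicle-treated controls, using a strain with cln2 and rad14 alterations exposed to compound.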

[11] = NCI Yeast Anticancer Drug Screen. Data for the bub3 strain (AID 167); conditions: S. cerevisiae bub3 mutant strain, hits give high values
Outline: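 Yeast carrying a defined mutation is treated with each compound, and growth is compared with that of vehicle-exposed cells to give inhibition.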

[12] = NCI Yeast Anticancer Drug Screen. Data for the wt2 strain (AID 169);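 further: 0% = growth of vehicle-treated yeast cultures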; conditions: S. cerevisiae wt2 strain growth inhibition, hits give high values
Outline: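 Against vehicle-treated controls, the growth of yeast exposed to each compound was compared, and the inhibition was recorded.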

[13] = NCI Yeast Anticancer Drug Screen. Data for the mlh1 strain (AID 171);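 further: 0% = growth of vehicle-treated control cultures of the same strain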; conditions: S. cerevisiae mlh1 strain growth inhibition, hits give high values
Outline: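 Measured: yeast growth. Reference: vehicle-treated controls. Organism: strain with a defined alteration affecting DNA damage repair or cell cycle control, treated with compound.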

[14] = NCI Yeast Anticancer Drug Screen. Data for the sgs1 strain (AID 173);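 further: 0% = growth of vehicle-only control cultures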; conditions: S. cerevisiae sgs1 mutant, hits give high values
Outline: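 Each compound was added to cultures of the altered yeast strain. Growth was recorded, and inhibition was derived by comparison with vehicle controls.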

[15] = NCI Yeast Anticancer Drug Screen. Data for the mlh1 rad18 strain (AID 175); conditions: S. cerevisiae mlh1 rad18 strain growth inhibition, hits give high values
Outline: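 Genetically defined yeast (DNA repair-deficient) exposed to compounds; growth inhibition determined relative to vehicle.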

[16] = NCI Yeast Anticancer Drug Screen. Data for the rad18 strain (AID 177); conditions: S. cerevisiae rad18 mutant growth inhibition, hits give high values
Outline: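 Vehicle-treated cultures served as the baseline for scoring compound-induced growth inhibition in DNA-repair-mutant yeast.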

[17] = at 5.0 µM (retest, dose inferred, filed as 0.5)
[18] = at 50.0 µM (retest, dose inferred, filed as 5.0)

Measured: growth inhibition

COC(=O)C1C2c3ccccc3C(c3ccccc32)C1C(=O)OC (stereo not drawn)
active: [8]; [18] 70% | [8]; at 50.0 µM 72.5%
inactive: [1]; at 1.2 µM 3% | [1]; at 3.7 µM 10% | [1]; at 11.0 µM 9% | [1]; at 33.0 µM 10% | [1]; at 100.0 µM 10% | [2]; at 1.2 µM 7% | [2]; at 3.7 µM 5% | [2]; at 11.0 µM 5% | [2]; at 33.0 µM 8% | [2]; at 100.0 µM 7% | [3]; at 1.2 µM 4% | [3]; at 3.7 µM 5% | [3]; at 11.0 µM 4% | [3]; at 33.0 µM 7% | [3]; at 100.0 µM 10% | [4]; at 1.2 µM -2% | [4]; at 3.7 µM -1% | [4]; at 11.0 µM -2% | [4]; at 33.0 µM 2% | [4]; at 100.0 µM 11% | [5]; at 1.2 µM 4% | [5]; at 3.7 µM 1% | [5]; [17] 6% | [5]; at 11.0 µM 3% | [5]; at 33.0 µM 7% | [5]; [18] 47% | [5]; at 50.0 µM 14.8% | [5]; at 100.0 µM 7% | [6]; at 1.2 µM -2% | [6]; at 3.7 µM -3% | [6]; [17] -3% | [6]; at 11.0 µM -1% | [6]; at 33.0 µM 0% | [6]; [18] 15% | [6]; at 50.0 µM 41.5% | [6]; at 100.0 µM 9% | [7]; at 1.2 µM 2% | [7]; at 3.7 µM 2% | [7]; at 11.0 µM 0% | [7]; at 33.0 µM 8% | [7]; at 100.0 µM 13% | [8]; [17] 5% | [9]; at 1.2 µM 2% | [9]; at 3.7 µM -1% | [9]; at 11.0 µM 0% | [9]; at 33.0 µM 7% | [9]; at 100.0 µM 17% | [10]; [17] -3% | [10]; [18] 28% | [10]; at 50.0 µM 8.85% | [11]; at 1.2 µM -1% | [11]; at 3.7 µM -2% | [11]; [17] 19% | [11]; at 11.0 µM -4% | [11]; at 33.0 µM 1% | [11]; [18] 27% | [11]; at 50.0 µM 14.4% | [11]; at 100.0 µM 2% | [12]; at 1.2 µM -2% | [12]; at 3.7 µM -6% | [12]; at 11.0 µM -1% | [12]; at 33.0 µM 5% | [12]; at 100.0 µM -1% | [13]; at 1.2 µM -2% | [13]; at 3.7 µM -2% | [13]; at 11.0 µM -3% | [13]; at 33.0 µM 1% | [13]; at 100.0 µM 11% | [14]; at 1.2 µM -6% | [14]; at 3.7 µM -17% | [14]; at 11.0 µM -11% | [14]; at 33.0 µM -4% | [14]; at 100.0 µM 2% | [15]; [17] 17% | [15]; [18] 69% | [15]; at 50.0 µM 17.1% | [16]; at 1.2 µM 0% | [16]; at 3.7 µM 2% | [16]; at 11.0 µM 4% | [16]; at 33.0 µM 7% | [16]; at 100.0 µM 8%

c1ccc(N=c2nc(N3CCOCC3)ss2)cc1
inactive: [1]; at 1.2 µM -3% | [1]; at 3.7 µM 3% | [1]; at 11.0 µM 27% | [2]; at 1.2 µM -3% | [2]; at 3.7 µM 4% | [2]; at 11.0 µM 15% | [3]; at 1.2 µM -5% | [3]; at 3.7 µM 2% | [3]; at 11.0 µM 19% | [3]; at 33.0 µM 56% | [4]; at 1.2 µM -3% | [4]; at 3.7 µM 11% | [5]; at 1.2 µM -6% | [5]; at 3.7 µM 6% | [5]; [17] 19% | [5]; at 11.0 µM 51% | [6]; at 1.2 µM -4% | [6]; at 3.7 µM 7% | [6]; [17] 14% | [6]; at 11.0 µM 37% | [7]; at 1.2 µM -3% | [7]; at 3.7 µM 13% | [7]; at 11.0 µM 61% | [8]; [17] 58% | [9]; at 1.2 µM -11% | [9]; at 3.7 µM -13% | [9]; at 11.0 µM 3% | [10]; [17] -5% | [11]; at 1.2 µM -5% | [11]; at 3.7 µM 5% | [11]; [17] 8% | [11]; at 11.0 µM 56%
active: [1]; at 33.0 µM 98% | [1]; at 100.0 µM 99% | [2]; at 33.0 µM 98% | [2]; at 100.0 µM 98% | [3]; at 100.0 µM 99% | [4]; at 11.0 µM 71% | [4]; at 33.0 µM 99% | [4]; at 100.0 µM 99% | [5]; at 33.0 µM 99% | [5]; [18] 99% | [5]; at 50.0 µM 98.6% | [5]; at 100.0 µM 99% | [6]; at 33.0 µM 99% | [6]; [18] 100% | [6]; at 50.0 µM 99.7% | [6]; at 100.0 µM 99% | [7]; at 33.0 µM 99% | [7]; at 100.0 µM 99% | [8]; [18] 100% | [8]; at 50.0 µM 98.7% | [9]; at 33.0 µM 87% | [9]; at 100.0 µM 98% | [10]; [18] 99% | [10]; at 50.0 µM 93.4% | [11]; at 33.0 µM 99% | [11]; [18] 99% | [11]; at 50.0 µM 99.3% | [11]; at 100.0 µM 99%
